# Entries with a potency or affinity are not part of this list.
# Key:
# Klebsiella pneumoniae = conditions: Concentration 20 uM; ASSAY_TEST Inhibition of Bacterial Growth; detection method Absorption (OD600); MEDIA CAMHB; plate type 384well; NBS; CORNING #3640; time 18 hr
# Candida albicans = conditions: 20 µM
# Cryptococcus neoformans = conditions: Concentration 20 uM; ASSAY_TEST Inhibition of Fungal Growth; detection method Resazurin; Absorption (OD600-OD570); plate type 384well; NBS; CORNING #3640
SMILES,Inhibition (Klebsiella pneumoniae),Inhibition (Candida albicans),Inhibition (Cryptococcus neoformans)
O=C(NC1CC1)c1ccc(N2CCC(Cc3ccccc3)CC2)nc1,19.39%,4.1%,-7.07%
CC(=O)N(CCN(C(=O)c1ccc(F)cc1)c1ccccc1)c1ccccc1,8.37%,4.16%,-8.06%
CC1CS(=O)(=O)CCN1/N=C/c1ccc([N+](=O)[O-])o1 (stereo unspecified) [NIFURTIMOX],15.43%,4.12%,5.99%
O=C1Nc2ccc(Br)cc2C12NCCc1c2[nH]c2ccccc12 (stereo unspecified),4.49%,2.19%,-1.68%
COCC(C)NC(=O)CSc1ncnc2sc(-c3ccccc3)cc12 (stereo unspecified),18.05%,9.04%,0.58%
Cc1ccc(NC(=O)c2cc(S(=O)(=O)NC(C)(C)C)ccc2C)nc1,13.76%,1.54%,-5.42%
Cl.c1ccc(C[C@@H]2CN(c3nccc(Oc4ccc(-n5ccnc5)cc4)n3)CCN2)cc1,13.63%,3.57%,-6.59%
Cc1cc(Nc2ccncc2)n2nc(C)c(-c3ccccc3Cl)c2n1,15.32%,1.91%,-9.03%
Nc1ncnc2c1c(Cc1cccc3ccccc13)nn2CC1CCNCC1,-3.02%,2.11%,-1.33%
Cn1ncc2c(N3CCOCC3)nc(NCCc3c[nH]c4ccccc34)nc21 [TDR79432],9.02%,4.1%,-8.59%
COc1ccc(-c2cncc3ccc(C(=O)NCCCn4ccnc4)nc23)cc1,3.32%,4.61%,-8.59%
CCN(CC)CCCN1CCN(C(=O)c2cccc(-c3noc(C(F)(F)F)n3)c2)CC1,3.68%,1.48%,-3.47%
